The panel holds about 79,000 compounds, 15% with a hit somewhere; the sample as a whole holds those more often. The source made the active and inactive calls. Rule as the data show it: active = growth inhibition above about 70%; inactive = the rest.
How the values were obtained:
[1] = NCI Yeast Anticancer Drug Screen. Data for the rad52 strain (AID 147);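 also: 0% = growth of vehicle-treated control cultures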; settings: S. cerevisiae rad52 mutant growth inhibition, hits give high values
Outline: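 Screen used a yeast mutant impaired in DNA repair. After compound exposure, growth was measured. Values reflect inhibition compared with vehicle-treated cells.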

[2] = NCI Yeast Anticancer Drug Screen. Data for the wt1 strain (AID 149);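 also: 0% = growth of vehicle-treated wt1 cultures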; settings: S. cerevisiae wt1 strain (SPY 50644) growth inhibition, hits give high values
Outline: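 The wt1 strain was treated with compounds, and growth was compared with vehicle-treated cultures to give inhibition.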

[3] = NCI Yeast Anticancer Drug Screen. Data for the rad50EPP+ strain (AID 151);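 also: 0% = growth of vehicle-treated control cultures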; settings: S. cerevisiae rad50 mutant strain, hits give high values
Outline: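 Exposing the rad50EPP+ strain to each compound, growth was compared with vehicle-only cultures to give inhibition.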

[4] = NCI Yeast Anticancer Drug Screen. Data for the mgt1 strain (AID 153); settings: S. cerevisiae mgt1 mutant growth inhibition, hits give high values
Outline: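 Genetically defined yeast (mgt1) treated with compound; inhibition of growth expressed against vehicle-treated controls.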

[5] = NCI Yeast Anticancer Drug Screen. Data for the rad50 strain (AID 155);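 also: 0% = growth of vehicle-only cultures of the same strain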; settings: S. cerevisiae rad50 strain growth inhibition, hits give high values
Outline: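 Cells are treated with compound, grown, and their growth is then scored against vehicle-only cultures of the same repair-deficient yeast strain.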

[6] = NCI Yeast Anticancer Drug Screen. Data for the mec2-1 strain (AID 157); settings: S. cerevisiae mec2-1 strain, hits give high values
Outline: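 Readout is yeast growth inhibition, normalised to vehicle-treated controls, in the mec2-1 strain exposed to compound.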

[7] = NCI Yeast Anticancer Drug Screen. Data for the rad14 strain (AID 159);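 also: 0% = growth of vehicle-treated control cultures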; settings: S. cerevisiae rad14 strain growth inhibition, hits give high values
Outline: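 Readout: yeast growth inhibition, referenced to vehicle-only cultures. Strain bears a defined alteration in DNA damage repair.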

[8] = NCI Yeast Anticancer Drug Screen. Data for the sgs1 mgt1 strain (AID 161);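 also: 0% = growth of cultures given vehicle only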; settings: S. cerevisiae sgs1 mgt1 strain, hits give high values
Outline: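 Growth of a repair-deficient yeast mutant was monitored after compound treatment and expressed as inhibition relative to vehicle-treated cultures.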

[9] = NCI Yeast Anticancer Drug Screen. Data for the CLN2oe strain (AID 163);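 also: 0% = growth of vehicle-only control cultures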; settings: S. cerevisiae CLN2oe strain, hits give high values
Outline: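 Values reflect how much compound exposure reduced yeast growth, referenced to vehicle-exposed cells. Assay organism is a strain with a defined genetic change affecting cell-cycle control.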

[10] = NCI Yeast Anticancer Drug Screen. Data for the cln2 rad14 strain (AID 165);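 also: 0% = growth equal to vehicle treated cultures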; settings: S. cerevisiae cln2 rad14 strain, hits give high values
Outline: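 Relative to vehicle controls, growth inhibition of compound-treated cln2 rad14 yeast was recorded.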

[11] = NCI Yeast Anticancer Drug Screen. Data for the bub3 strain (AID 167); settings: S. cerevisiae bub3 mutant strain, hits give high values
Outline: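 Part of a panel of yeast mutants defective in DNA damage repair or cell cycle regulation. Each strain is grown with compound, and inhibition is calculated relative to solvent-treated cultures.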

[12] = NCI Yeast Anticancer Drug Screen. Data for the wt2 strain (AID 169);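 also: 0% = growth of vehicle-treated yeast cultures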; settings: S. cerevisiae wt2 strain growth inhibition, hits give high values
Outline: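 Values express reduction in yeast growth under compound treatment, referenced to vehicle-treated cells.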

[13] = NCI Yeast Anticancer Drug Screen. Data for the sgs1 strain (AID 173);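 also: 0% = growth of vehicle-only control cultures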; settings: S. cerevisiae sgs1 mutant, hits give high values
Outline: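 Treat defined-mutant yeast with compound; measure growth; calculate inhibition relative to vehicle-treated cells.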

[14] = NCI Yeast Anticancer Drug Screen. Data for the mlh1 rad18 strain (AID 175); settings: S. cerevisiae mlh1 rad18 strain growth inhibition, hits give high values
Outline: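 Test agents were incubated with a yeast strain of defined genotype (DNA damage repair defect). Inhibition of growth was derived by comparison with vehicle-exposed cultures.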

[15] = NCI Yeast Anticancer Drug Screen. Data for the rad18 strain (AID 177); settings: S. cerevisiae rad18 mutant growth inhibition, hits give high values
Outline: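 A genetically defined yeast mutant impaired in DNA damage repair was treated with test compounds, then its growth was measured against cultures receiving vehicle alone.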

[16] = NCI Yeast Anticancer Drug Screen. Data for the mlh1 strain (AID 171);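 also: 0% = growth of vehicle-treated control cultures of the same strain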; settings: S. cerevisiae mlh1 strain growth inhibition, hits give high values
Outline: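 Steps: expose the defined-mutant yeast strain to compound; expose a parallel culture to vehicle; measure growth; express compound effect as inhibition relative to the vehicle culture.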

[17] = at 5.0 µM (retest, dose inferred, filed as 0.5)
[18] = at 50.0 µM (retest, dose inferred, filed as 5.0)

Measured: growth inhibition

CSc1s[s+]c(SC)c1-c1ccccc1
active: [1]; at 100.0 µM 72% | [3]; at 33.0 µM 93% | [3]; at 100.0 µM 89% | [4]; at 100.0 µM 76% | [5]; at 50.0 µM 72.3% | [8]; [18] 73% | [11]; [18] 72% | [11]; at 100.0 µM 75% | [13]; at 100.0 µM 70% | [14]; at 50.0 µM 71.8% | [15]; at 100.0 µM 73%
inactive: [1]; at 1.2 µM 13% | [1]; at 3.7 µM 4% | [1]; at 11.0 µM 9% | [1]; at 33.0 µM 54% | [2]; at 1.2 µM 5% | [2]; at 3.7 µM 15% | [2]; at 11.0 µM 18% | [2]; at 33.0 µM 49% | [2]; at 100.0 µM 65% | [3]; at 1.2 µM 14% | [3]; at 3.7 µM 10% | [3]; at 11.0 µM 61% | [4]; at 1.2 µM 13% | [4]; at 3.7 µM 28% | [4]; at 11.0 µM 25% | [4]; at 33.0 µM 59% | [5]; at 1.2 µM -3% | [5]; at 3.7 µM 2% | [5]; [17] 28% | [5]; at 11.0 µM 11% | [5]; at 33.0 µM 58% | [5]; [18] 46% | [5]; at 100.0 µM 68% | [6]; at 1.2 µM 7% | [6]; at 3.7 µM -5% | [6]; [17] 48% | [6]; at 11.0 µM 1% | [6]; at 33.0 µM 51% | [6]; [18] 52% | [6]; at 50.0 µM 60.6% | [6]; at 100.0 µM 59% | [7]; at 1.2 µM -31% | [7]; at 3.7 µM -23% | [7]; at 11.0 µM -21% | [7]; at 33.0 µM 21% | [7]; at 100.0 µM 59% | [8]; [17] -6% | [9]; at 1.2 µM 9% | [9]; at 3.7 µM 12% | [9]; at 11.0 µM 4% | [9]; at 33.0 µM 34% | [9]; at 100.0 µM 42% | [10]; [17] 26% | [10]; [18] 59% | [11]; at 1.2 µM 9% | [11]; at 3.7 µM 12% | [11]; [17] 36% | [11]; at 11.0 µM 24% | [11]; at 33.0 µM 66% | [12]; at 1.2 µM -26% | [12]; at 3.7 µM -19% | [12]; at 11.0 µM -34% | [12]; at 33.0 µM 39% | [12]; at 100.0 µM 68% | [13]; at 1.2 µM -20% | [13]; at 3.7 µM -29% | [13]; at 11.0 µM -15% | [13]; at 33.0 µM 47% | [14]; [17] 34% | [14]; [18] 56% | [15]; at 1.2 µM 3% | [15]; at 3.7 µM 14% | [15]; at 11.0 µM 22% | [15]; at 33.0 µM 63%

N#C/C(=C1C=C(Br)/C(=N\O)C=C\1Cl)c1cccc2ccccc12
inactive: [1]; at 1.2 µM 15% | [1]; at 3.7 µM 16% | [2]; at 1.2 µM -1% | [2]; at 3.7 µM 4% | [3]; at 1.2 µM 18% | [3]; at 3.7 µM 36% | [3]; at 11.0 µM 63% | [3]; at 33.0 µM 55% | [4]; at 1.2 µM 11% | [4]; at 3.7 µM 4% | [5]; at 1.2 µM 28% | [5]; at 3.7 µM 44% | [6]; at 1.2 µM 2% | [6]; at 3.7 µM 18% | [7]; at 1.2 µM -14% | [7]; at 3.7 µM -10% | [7]; at 11.0 µM 55% | [8]; [17] 5% | [9]; at 1.2 µM -15% | [9]; at 3.7 µM 27% | [9]; at 11.0 µM 63% | [10]; [17] 25% | [11]; at 1.2 µM 33% | [11]; at 3.7 µM 49% | [11]; [17] 59% | [12]; at 1.2 µM 0% | [12]; at 3.7 µM 7% | [16]; at 1.2 µM -37% | [16]; at 3.7 µM -11% | [16]; at 11.0 µM 58% | [15]; at 1.2 µM 0% | [15]; at 3.7 µM 12%
active: [1]; at 11.0 µM 94% | [1]; at 33.0 µM 93% | [1]; at 100.0 µM 95% | [2]; at 11.0 µM 84% | [2]; at 33.0 µM 86% | [2]; at 100.0 µM 96% | [3]; at 100.0 µM 88% | [4]; at 11.0 µM 79% | [4]; at 33.0 µM 85% | [4]; at 100.0 µM 97% | [5]; [17] 99% | [5]; at 11.0 µM 91% | [5]; at 33.0 µM 87% | [5]; [18] 98% | [5]; at 50.0 µM 89.2% | [5]; at 100.0 µM 94% | [6]; [17] 100% | [6]; at 11.0 µM 89% | [6]; at 33.0 µM 91% | [6]; [18] 98% | [6]; at 50.0 µM 90.7% | [6]; at 100.0 µM 94% | [7]; at 33.0 µM 70% | [7]; at 100.0 µM 96% | [8]; [18] 96% | [9]; at 33.0 µM 86% | [9]; at 100.0 µM 93% | [10]; [18] 95% | [11]; at 11.0 µM 94% | [11]; at 33.0 µM 93% | [11]; [18] 93% | [11]; at 100.0 µM 95% | [12]; at 11.0 µM 87% | [12]; at 33.0 µM 90% | [12]; at 100.0 µM 97% | [16]; at 33.0 µM 79% | [16]; at 100.0 µM 94% | [14]; [17] 100% | [14]; [18] 98% | [14]; at 50.0 µM 89.3% | [15]; at 11.0 µM 91% | [15]; at 33.0 µM 89% | [15]; at 100.0 µM 95%
